Outcome and AC50 data for 17 compounds are collected here from PubChem BioAssay (EPA / NIEHS).

Broadly, the AC50 is the midpoint of the concentration-response curve, whichever way the signal moves.

Activity calls are given as the source filed them. Rule for the calls: active = hit-call score of the fitted dose curve at least 0.9, where 1 is the maximum; inactive = score below 0.9.

The assay is described as follows: CEETOX_H295R_CORTIC: CeeTox H295R High-throughput Steroidogenesis Assay for Corticosterone (CORTIC) (AID 2283437).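 Note: corticosterone secreted into medium quantified by mass spectrometry.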 To be noted: actives raise or lower the signal. Here is the method:
CEETOX_H295R is a cell-based, multiplexed-readout assay that uses H295R, a human adrenal gland cell line, with measurements taken at 48 hours after chemical dosing in a 96-well plate.CEETOX_H295R_CORTIC is one of 23 assay component(s) measured or calculated from the CEETOX_H295R assay. It is designed to make measurements of hormone induction, a form of inducible reporter, as detected with absorbance signals by HPLC-MS-MS technology.Data from the assay component CEETOX_H295R_CORTIC was analyzed into 1 assay endpoint. This assay endpoint, CEETOX_H295R_CORTIC, was analyzed with bidirectional fitting relative to DMSO as the negative control and baseline of activity. Using a type of inducible reporter, gain or loss-of-signal activity using HPLC-MS-MS was used to understand synthesis of Corticosterone in H295R cell line at 48hr of chemical exposure. To generalize the intended target to other relatable targets, this assay endpoint is annotated to the steroid hormone intended target family, where the subfamily is glucocorticoids.
Cell culture and media preparation procedures were conducted in accordance with OECD Test No. 456 guidelines, with minor modifications. H295R cells (ATCC CRL-2128) were expanded for 5 passages and frozen in batches in liquid nitrogen. Prior to the steroidogenesis assay, H295R cells were thawed and passed at least 4 times. The maximum passage was 10. Cells were maintained in a 1:1 mixture of DMEM/F12 supplemented with 5ml/L ITS+ Premix (BD Bioscience) and 12.5 ml/L Nu-Serum (BD Bioscience). After seeding cells into 96-well plates at 50-60% confluency, cells were allowed to adhere overnight. Prior to chemical testing, culture medium was replaced with 175 uL medium containing 10 uM forskolin to stimulate steroidogenesis for 48 hours. Following prestimulation, forskolin medium was replaced with medium containing test chemical solubilized in DMSO (ensuring a final concentration of 0.1% DMSO). Test chemicals were incubated for 48 hours, then the medium was removed and split into 2 vials containing approximately 75uL each, and stored at -80 C prior to hormone analysis. For steroid quantification, media samples were shipped to OpAns, LLC (Durham, NC) on dry ice, and samples were thawed to room temperature prior to liquid-liquid extraction. Steroid hormones were extracted from media samples using methyl tertbutyl ether (MTBE). An extra derivatization with dansyl chloride was included for estrogen (estrone and estradiol) detection only. Steroid hormones were separated by HPLC, eluted using a reverse phase C18 gradient with electrospray positive ionization, followed by quantification by tandem mass spectrometry (MS/MS). Data were acquired on a MassHunter Workstation Acquisition version B03.01 (Agilent Technologies, Inc.) and processed using MassHunter Quantitative Analysis for QQQ. Accuracy was determined for each hormone analyte from 3 standards to determine upper and lower limits of quantification (ULOQ and LLOQ, respectively) using a 7-point standard curve. Precision and accuracy of the extraction and quantification methods were calculated as the percent relative standard deviation (%RSD) of the spiked standards and percent spiked standard recovered, respectively. […] Test medium was removed following chemical exposure, and cell viability was evaluated in the same wells by MTT. MTT procedures were as follows: after removal of test medium, 500 uL of 0.5 mg/ml of 3-[4,5-dimethylthiazol-2-y]2,5-diphenyltetrazoliumbromide solution was added to the cells. Following a 4-hour incubation at 37 C and 5% CO2 to allow formazan-crystal formation, the MTT solution was removed and blue formazan salt crystals were solubilized using 500uL anhydrous isopropanol with shaking for 20 minutes. Absorbance was read at 570 and 650nm using a Packard Fusion microplate reader. Background correction of absorbance units was used to determine percent change relative to controls. […]
As for `Oc1ccc(O)cc1`, the call was inactive.
Consider `CCN(CC)CCOc1ccc(C(=C(Cl)c2ccccc2)c2ccccc2)cc1`, for which the half-maximal activity concentration (AC50) is 0.039 µM (active).
On to `Nc1nc(Cl)nc2c1ncn2[C@H]1C[C@H](O)[C@@H](CO)O1`, for which the concentration at half-maximal activity (AC50) is 5.64 µM (active).
`O=C1NC(=O)C(c2ccccc2)(c2ccccc2)N1`: the AC50 is 10.4 µM (active).
With `O=C1c2c(O)cccc2Cc2cccc(O)c21`, the result was inactive.
`Oc1ccccc1O`: the call was inactive.
On the same count and under the same terms, as for `O=C(O)CN(CC(=O)O)CC(=O)O`, the entry is “inactive”.
In the case of `O=C(Oc1ccccc1)c1cccc(C(=O)Oc2ccccc2)c1`, the AC50 was 72.7 µM (active).
In the case of `S=c1[nH]c2ccccc2s1`, the compound was classed as inactive.
For `CCCCCCCCCC[N+](C)(C)[O-]`, the compound was called inactive.
Turning to `CC(C)(O)c1ccc(CNC(=O)c2cccnc2Oc2ccc(F)cc2)cc1`, the compound was classed as inactive.
Same read-out and setting: as for `CC1=C(C)S(=O)(=O)CCS1(=O)=O`, the entry is “inactive”.
Regarding `Cc1cc(Cc2ccc(N)c(C)c2)ccc1N`, the AC50 is 0.458 µM (active).
The same measure, in the same setting: as for `COc1ccc(C(=O)Nc2nc3ccccc3c(NCc3ccccc3)c2C#N)cc1`, the figure is 3.33 µM (active).
With `CN(C)C(=O)NC1(c2ccccc2)CCN(CCC[C@]2(c3ccc(Cl)c(Cl)c3)CCCN(C(=O)c3ccccc3)C2)CC1`, the result was inactive.
Consider `CCCCc1nc2cccnc2n1Cc1ccc(-c2ccccc2-c2nnn[nH]2)cc1`, for which the result was inactive.
Regarding `CC(=O)[C@@]1(O)CC[C@H]2[C@@H]3CCC4=CC(=O)CC[C@]4(C)[C@H]3CC[C@@]21C`, the compound was classed as inactive.
